Source: PubChem BioAssay AID1159580 (chemical genetic matrix, 2015)
Out of some 5,500 compounds screened, about 2,000 (36%) were called active. Roughly 18% stayed inconclusive and do not appear here. Cut-off read from the data, not from the text of the source: active = normalized growth mostly below about 0.91 (no sharp cut-off); inconclusive = no clear call, values can overlap the other calls; inactive = mostly above about 0.92. Some of the results follow.

Test: chemical genetic growth profiling, strain panel (AID 1159580);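 note: tested at 20 µM; growth read once vehicle control cultures reached saturation at 30 °C; 1 = growth at the plate median or of vehicle wells; lower values mean less growth of the strain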
Conditions: S. cerevisiae deletion strains, growth OD
[1] = locus YAR019C, strain CDC15, stronger effect = lower value
[2] = locus YBL105C, strain PKC1, stronger effect = lower value
[3] = locus YBR135W, strain CKS1, stronger effect = lower value
[4] = locus YBR136W, strain MEC1, stronger effect = lower value
[5] = locus YBR160W, strain CDC28, stronger effect = lower value
[6] = locus YDL017W, strain CDC7, stronger effect = lower value
[7] = locus YDL028C, strain MPS1, stronger effect = lower value
[8] = locus YDL101C, strain DUN1, stronger effect = lower value
[9] = locus YDL108W, strain KIN28, stronger effect = lower value
[10] = locus YDL132W, strain cdc53, stronger effect = lower value
[11] = locus YDL214C, strain PRR2, stronger effect = lower value
[12] = locus YDR052C, strain DBF4, stronger effect = lower value
[13] = locus YDR054C, strain cdc34, stronger effect = lower value
[14] = locus YDR226W, strain ADK1, stronger effect = lower value
[15] = locus YDR477W, strain SNF1, stronger effect = lower value
[16] = locus YER123W, strain YCK3, stronger effect = lower value
[17] = locus YER133W, strain GLC7, stronger effect = lower value
[18] = locus YFL009W, strain cdc4, stronger effect = lower value
[19] = locus YFL029C, strain CAK1, stronger effect = lower value
[20] = locus YFR003C, strain YPI1, stronger effect = lower value
[21] = locus YFR019W, strain FAB1, stronger effect = lower value
[22] = locus YFR028C, strain CDC14, stronger effect = lower value
[23] = locus YGR040W, strain KSS1, stronger effect = lower value
[24] = locus YGR052W, strain FMP48, stronger effect = lower value
[25] = locus YGR092W, strain DBF2, stronger effect = lower value
[26] = locus YHR030C, strain SLT2, stronger effect = lower value
[27] = locus YHR079C, strain IRE1, stronger effect = lower value
[28] = locus YHR082C, strain KSP1, stronger effect = lower value
[29] = locus YHR205W, strain SCH9, stronger effect = lower value
[30] = locus YIL147C, strain SLN1, stronger effect = lower value
[31] = locus YJL095W, strain BCK1, stronger effect = lower value
[32] = locus YJL128C, strain PBS2, stronger effect = lower value
[33] = locus YJL157C, strain FAR1, stronger effect = lower value
[34] = locus YJR016C, strain ILV3, stronger effect = lower value
[35] = locus YJR066W, strain TOR1 (second series), stronger effect = lower value
[36] = locus YJR066W, strain TOR1, stronger effect = lower value
[37] = locus YKL048C, strain ELM1, stronger effect = lower value
[38] = locus YKL067W, strain YNK1, stronger effect = lower value
[39] = locus YKL101W, strain HSL1, stronger effect = lower value
[40] = locus YKL193C, strain SDS22, stronger effect = lower value
[41] = locus YKL203C, strain TOR2, stronger effect = lower value
[42] = locus YLR113W, strain HOG1, stronger effect = lower value
[43] = locus YLR133W, strain CKI1, stronger effect = lower value
[44] = locus YLR403W, strain SFP1, stronger effect = lower value
[45] = locus YML070W, strain DAK1, stronger effect = lower value
[46] = locus YMR001C, strain CDC5, stronger effect = lower value
[47] = locus YMR205C, strain PFK2 (second series), stronger effect = lower value
[48] = locus YMR277W, strain FCP1, stronger effect = lower value
[49] = locus YNL006W, strain LST8, stronger effect = lower value
[50] = locus YNL020C, strain ARK1, stronger effect = lower value
[51] = locus YNL161W, strain CBK1, stronger effect = lower value
[52] = locus YNL183C, strain NPR1, stronger effect = lower value
[53] = locus YNL207W, strain RIO2, stronger effect = lower value
[54] = locus YNL222W, strain SSU72, stronger effect = lower value
[55] = locus YNL307C, strain MCK1 (second series), stronger effect = lower value
[56] = locus YOL078W, strain AVO1, stronger effect = lower value
[57] = locus YOL136C, strain PFK27, stronger effect = lower value
[58] = locus YOR061W, strain CKA2, stronger effect = lower value
[59] = locus YOR119C, strain RIO1, stronger effect = lower value
[60] = locus YOR231W, strain MKK1, stronger effect = lower value
[61] = locus YOR329C, strain SCD5, stronger effect = lower value
[62] = locus YPL031C, strain PHO85, stronger effect = lower value
[63] = locus YPL153C, strain RAD53, stronger effect = lower value
[64] = locus YPL204W, strain HRR25, stronger effect = lower value
[65] = locus YPL209C, strain IPL1, stronger effect = lower value
[66] = locus YPL256C, strain CLN2, stronger effect = lower value
[67] = locus YPR025C, strain CCL1, stronger effect = lower value
[68] = locus YPR106W, strain ISR1, stronger effect = lower value
[69] = locus YPR111W, strain DBF20, stronger effect = lower value
[70] = strain NNK1, stronger effect = lower value
[71] = strain TSCII, stronger effect = lower value

Measured: normalized growth

CC1CCc2c(sc3ncnc(Sc4ccccc4)c23)C1 (stereo not drawn)
active: [26] 1.19 [resistant]
inactive: [1] 0.992 | [2] 0.972 | [3] 0.979 | [4] 0.978 | [5] 0.983 | [6] 0.981 | [7] 0.978 | [8] 0.978 | [9] 0.976 | [10] 0.977 | [11] 0.945 | [12] 0.98 | [13] 0.981 | [14] 0.979 | [15] 0.952 | [16] 0.926 | [17] 0.956 | [18] 0.983 | [19] 0.987 | [20] 0.977 | [21] 0.966 | [22] 0.975 | [23] 0.937 | [24] 1 | [25] 0.991 | [27] 1.11 | [28] 1.06 | [29] 0.992 | [30] 0.977 | [31] 0.996 | [32] 0.94 | [33] 0.962 | [34] 0.984 | [35] 0.948 | [36] 1.09 | [37] 0.966 | [38] 0.948 | [39] 0.931 | [40] 0.983 | [41] 1.04 | [42] 0.886 | [43] 0.946 | [44] 0.968 | [45] 0.936 | [46] 0.984 | [47] 0.95 | [48] 0.98 | [49] 0.99 | [50] 0.943 | [51] 0.98 | [52] 1.03 | [53] 0.976 | [54] 0.989 | [55] 0.969 | [56] 0.976 | [57] 0.913 | [58] 0.935 | [59] 1.02 | [60] 0.925 | [61] 0.983 | [62] 0.945 | [63] 0.941 | [64] 0.92 | [65] 0.982 | [66] 1.02 | [67] 0.982 | [68] 0.984 | [69] 0.96 | [70] 0.981 | [71] 0.979

Cc1ccc(C(=O)Nc2ccc3ccccc3n2)cc1
active: [42] 0.857
inactive: [1] 0.956 | [2] 0.954 | [3] 0.958 | [4] 0.965 | [5] 0.95 | [6] 0.964 | [7] 0.964 | [8] 0.96 | [9] 0.963 | [10] 0.96 | [11] 0.92 | [12] 0.976 | [13] 0.94 | [14] 0.956 | [15] 0.937 | [16] 0.906 | [17] 0.929 | [18] 0.954 | [19] 0.956 | [20] 0.961 | [21] 0.983 | [22] 0.944 | [23] 0.925 | [24] 0.99 | [25] 0.892 | [26] 0.938 | [27] 0.933 | [28] 0.994 | [29] 0.954 | [30] 0.963 | [31] 0.952 | [32] 0.954 | [33] 0.917 | [34] 0.946 | [35] 0.918 | [36] 0.978 | [37] 0.948 | [38] 0.93 | [39] 0.95 | [40] 0.957 | [41] 0.986 | [43] 0.944 | [44] 0.934 | [45] 0.901 | [46] 0.966 | [47] 0.941 | [48] 0.956 | [49] 0.966 | [50] 0.947 | [51] 0.944 | [52] 0.959 | [53] 0.964 | [54] 0.95 | [55] 0.93 | [56] 0.958 | [57] 0.92 | [58] 0.964 | [59] 1.01 | [60] 0.921 | [61] 0.962 | [62] 0.948 | [63] 0.928 | [64] 0.937 | [65] 0.949 | [66] 0.876 | [67] 0.959 | [68] 0.949 | [69] 0.945 | [70] 0.956 | [71] 0.957

COC(=O)Cc1nc(NC(=O)c2ccccc2)sc1C
inactive: locus YAL013W, strain DEP1, stronger effect = lower value 1.02 | locus YBR229C, strain ROT2, stronger effect = lower value 1 | [8] 0.972 | locus YDL134C, strain PPH21, stronger effect = lower value 1.01 | locus YDR150W, strain NUM1, stronger effect = lower value 0.994 | locus YEL061C, strain CIN8, stronger effect = lower value 1.02 | locus YGR078C, strain PAC10, stronger effect = lower value 0.999 | [26] 0.977 | locus YHR087W, strain rtc3, stronger effect = lower value 0.98 | locus YJR043C, strain POL32, stronger effect = lower value 1.01 | locus YJR075W, strain HOC1, stronger effect = lower value 1 | locus YLR039C, strain RIC1, stronger effect = lower value 1.02 | locus YLR058C, strain SHM2 (second series), stronger effect = lower value 1 | locus YLR085C, strain ARP6, stronger effect = lower value 0.889 | locus YLR262C, strain YPT6, stronger effect = lower value 1.12 | locus YML094W, strain GIM5, stronger effect = lower value 0.948 | locus YMR219W, strain ESC1, stronger effect = lower value 0.994 | locus YMR263W, strain SAP30, stronger effect = lower value 1 | locus YNL153C, strain GIM3, stronger effect = lower value 1 | locus YNL298W, strain CLA4 (second series), stronger effect = lower value 1.02 | locus YNL322C, strain KRE1, stronger effect = lower value 1.01 | locus YNR030W, strain Alg12, stronger effect = lower value 0.983 | locus YOL006C, strain TOP1, stronger effect = lower value 0.976 | locus YPL055C, strain LGE1, stronger effect = lower value 0.927 | locus YPL241C, strain CIN2, stronger effect = lower value 0.944 | locus YPR135W, strain CTF4, stronger effect = lower value 1
